# Measured values taken from the supplement of paper PMC11537057.
# Where a name gives a salt, the structure may show the parent alone. In all, about 1,700 compounds went through this assay and about 15 (0.9%) showed activity. This is one part of a sample in which actives are shown more often than they occur.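 The calls were made as follows: active = infection cut by 80% or more with cell growth above 90% in both runs; inactive = the rest.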
# Test system: HSV-1 strain 17 YFP-ICP4 in A549
# Assay: HSV-1 infection relative to DMSO (ICP4-YFP per H2B-RFP signal); higher = more viral infection (less antiviral activity), active = hit call of the paper
# Conditions: 10 µM; 48 h; MOI: 0.1
# Protocol: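 Selleck FDA-approved library (L1300) screened in duplicate at 10 µM on A549 H2B-mRuby cells in 384-well plates, infected with HSV-1 strain 17 YFP-ICP4 at MOI 0.1 one hour before drug addition. Imaged after 2 days at 37°C. Cell growth (H2B-RFP) and infection (ICP4-YFP) are expressed as % of DMSO-treated wells. Hits: growth >90% and infection <20% of DMSO.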
row,SMILES,HSV-1 infection
1,Cc1c(O)cccc1C(=O)N[C@@H](CSc1ccccc1)[C@H](O)CN1C[C@H]2CCCC[C@H]2C[C@H]1C(=O)NC(C)(C)C [Nelfinavir Mesylate],9.57% (active)
2,Cc1c(C(C)C)c(=O)n(-c2ccccc2)n1C [Propyphenazone (4-Isopropylantipyrine)],98.5% (inactive)
3,CCCCCCC(=O)O[C@H]1CC[C@H]2[C@@H]3CCC4=CC(=O)CC[C@]4(C)[C@H]3CC[C@]12C [Testosterone Enanthate],66.7% (inactive)
4,C=C[C@@H]1C[C@]1(NC(=O)[C@@H]1C[C@@H]2CN1C(=O)[C@H](C(C)(C)C)NC(=O)O[C@@H]1C[C@H]1CCCCCc1nc3ccc(OC)cc3nc1O2)C(=O)NS(=O)(=O)C1CC1 [Grazoprevir],119% (inactive)
5,CCCCCCCCCCCCC[N+](C)(C)Cc1ccccc1 [Benzalkonium chloride],65.3% (inactive)
6,NC(=O)[C@@H](CCC(F)(F)F)N(Cc1ccc(-c2ncon2)cc1F)S(=O)(=O)c1ccc(Cl)cc1,95.4% (inactive)
7,CCNC(=O)[C@@H]1CCCN1C(=O)[C@H](CCCN=C(N)N)NC(=O)[C@H](CC(C)C)NC(=O)[C@@H](C)NC(=O)[C@H](Cc1ccc(O)cc1)NC(=O)[C@H](CO)NC(=O)[C@H](Cc1c[nH]c2ccccc12)NC(=O)[C@H](Cc1cnc[nH]1)NC(=O)[C@@H]1CCC(=O)N1 [Alarelin Acetate],90.9% (inactive)
8,CC1=C(C(=O)OC(C)C)C(c2cccc([N+](=O)[O-])c2)C(C(=O)OC2CN(C(c3ccccc3)c3ccccc3)C2)=C(N)N1 (stereo not given) [Azelnidipine],121% (inactive)
9,O=C1/C(=C2\Nc3ccc(S(=O)(=O)O)cc3C2=O)Nc2ccc(S(=O)(=O)O)cc21 [Indigo carmine],101% (inactive)
10,C[C@@H](O)[C@H]1C(=O)N2C(C(=O)O)=C(S[C@@H]3CN[C@H](C(=O)Nc4cccc(C(=O)O)c4)C3)[C@H](C)[C@H]12 [Ertapenem sodium],109% (inactive)
11,CCC[C@@H]1C[C@@H](C(=O)N[C@@H]([C@H]2O[C@H](SC)[C@H](O)[C@@H](O)[C@H]2O)[C@H](C)Cl)N(C)C1 [Clindamycin HCl],87.2% (inactive)
12,CCC[C@@H]1C[C@@H](C(=O)N[C@@H]([C@H]2O[C@H](SC)[C@H](O)[C@@H](O)[C@H]2O)[C@@H](C)O)N(C)C1 [Lincomycin HCl],15.9% (active)
13,CCC[C@@H]1C[C@@H](C(=O)N[C@@H]([C@H]2O[C@H](SC)[C@H](OP(=O)(O)O)[C@@H](O)[C@H]2O)[C@H](C)Cl)N(C)C1 [Clindamycin Phosphate],125% (inactive)
14,CCC[C@@H]1C[C@@H](C(=O)N[C@@H]([C@H]2O[C@H](SC)[C@H](O)[C@@H](O)[C@H]2O)[C@@H](C)O)N(C)C1 [Lincomycin Hydrochloride Monohydrate],86.4% (inactive)
15,CCC[C@@H]1C[C@@H](C(=O)N[C@@H]([C@H]2O[C@H](SC)[C@H](O)[C@@H](O)[C@H]2O)[C@H](C)Cl)N(C)C1 [Clindamycin],83.9% (inactive)
16,CC(C)C(Br)C(=O)NC(N)=O (stereo not given) [Bromisoval],117% (inactive)
17,N#Cc1ccc(Oc2ccc3c(c2)COB3O)cc1 [Crisaborole (AN2728)],95.1% (inactive)
18,CNC(C)Cc1ccccc1OC (stereo not given) [Methoxyphenamine Hydrochloride],110% (inactive)
19,Nc1nc(CC(=O)Nc2ccc(CCNC[C@H](O)c3ccccc3)cc2)cs1 [Mirabegron],104% (inactive)
20,O=C(O)CCn1c2c(c3ccccc31)C[C@H](NS(=O)(=O)c1ccc(F)cc1)CC2 [Ramatroban],96.2% (inactive)
21,O=C(NC[C@H](O)CO)c1ccncc1Nc1ccc(I)cc1F,34.8% (inactive)
22,CC[C@H](C)[C@@H]1NC(=O)[C@H](Cc2ccc(O)cc2)NC(=O)[C@@H](N)CSSC[C@@H](C(=O)N2CCC[C@H]2C(=O)N[C@@H](CC(C)C)C(=O)NCC(N)=O)NC(=O)[C@H](CC(N)=O)NC(=O)[C@H](CCC(N)=O)NC1=O [Oxytocin (Syntocinon)],82.7% (inactive)
23,CCS(=O)(=O)N1CCN(c2ccc(Nc3ncc(C(N)=O)c(NC4CC4)n3)cc2)CC1,25.3% (inactive)
24,CC(C)C[C@H](NC(=O)CNC(=O)[C@H](Cc1ccc(O)cc1)NC(=O)[C@H](CO)NC(=O)[C@H](Cc1c[nH]c2ccccc12)NC(=O)[C@H](Cc1cnc[nH]1)NC(=O)[C@@H]1CCC(=O)N1)C(=O)N[C@@H](CCCNC(=N)N)C(=O)N1CCC[C@H]1C(=O)NCC(N)=O [Gonadorelin Acetate],117% (inactive)
25,NCC(=O)O [Glycine],95.8% (inactive)
26,CCCN(CCc1cccs1)[C@H]1CCc2c(O)cccc2C1 [Rotigotine],27.9% (inactive)
27,CCCCCCCN(CC)CCCC(O)c1ccc(NS(C)(=O)=O)cc1 (stereo not given) [Ibutilide Fumarate],84.3% (inactive)
28,O.O.O.O=C([O-])C1[O][Sb]2[O]C(=O)C([O]2)C(C(=O)[O-])[O][Sb]2[O]C(=O)C1[O]2.[K+].[K+] (stereo not given) [Antimonyl potassium tartrate trihydrate],80.2% (inactive)

row,SMILES,HSV-1 infection
1,COC(=O)C1=C(C#N)NC(C)=C(C(=O)OC(C)C)C1c1cccc([N+](=O)[O-])c1 (stereo not given) [Nilvadipine],95.1% (inactive)
2,Cc1onc(-c2c(F)cccc2Cl)c1C(=O)N[C@@H]1C(=O)N2[C@@H]1SC(C)(C)[C@@H]2C(=O)O [Flucloxacillin sodium],114% (inactive)
3,O=C(Nc1cccc2c(=O)cc(-c3nnn[nH]3)oc12)c1ccc(OCCCCc2ccccc2)cc1 [Pranlukast],79.1% (inactive)
4,OB1OCc2cc(F)ccc21 [Tavaborole (AN-2690)],115% (inactive)
5,CCOc1cc(N)c(Cl)cc1C(=O)NCC1CN(Cc2ccc(F)cc2)CCO1 (stereo not given) [Mosapride Citrate],96.7% (inactive)
6,CCOc1cc(N)c(Cl)cc1C(=O)NCC1CN(Cc2ccc(F)cc2)CCO1 (stereo not given) [Mosapride],97.6% (inactive)
7,C[N+]1(C)[C@@H]2C[C@@H](OC(=O)C(O)(c3cccs3)c3cccs3)C[C@H]1[C@@H]1O[C@@H]12 [Tiotropium Bromide hydrate],100% (inactive)
8,CCOCCn1c(C2CCN(CCc3ccc(C(C)(C)C(=O)O)cc3)CC2)nc2ccccc21 [Bilastine],107% (inactive)
9,CC1(C)S[C@@H]2[C@H](NC(=O)Cc3ccccc3)C(=O)N2[C@H]1C(=O)O.CCN(CC)CCOC(=O)c1ccc(N)cc1 [Penicillin G Procaine],120% (inactive)
10,Cc1cncc(CN2CCC(=C3c4ccc(Cl)cc4CCc4cccnc43)CC2)c1 [Rupatadine Fumarate],108% (inactive)
11,CO[C@H]1O[C@H](COS(=O)(=O)O)[C@@H](O[C@@H]2O[C@@H](C(=O)O)[C@@H](O[C@H]3O[C@H](COS(=O)(=O)O)[C@@H](O[C@@H]4O[C@H](C(=O)O)[C@@H](O[C@H]5O[C@H](COS(=O)(=O)O)[C@@H](O)[C@H](O)[C@H]5NS(=O)(=O)O)[C@H](O)[C@H]4O)[C@H](OS(=O)(=O)O)[C@H]3NS(=O)(=O)O)[C@H](O)[C@H]2OS(=O)(=O)O)[C@H](O)[C@H]1NS(=O)(=O)O [Fondaparinux Sodium],104% (inactive)
12,O=c1c(-n2ccnn2)c[nH]n1-c1cc(N2CCOCC2)ncn1 [Molidustat (BAY 85-3934)],81.4% (inactive)
13,CC(C)OC(=O)[C@H](C)N[P@](=O)(CO[C@H](C)Cn1cnc2c(N)ncnc21)Oc1ccccc1 [Tenofovir Alafenamide (GS-7340)],2.77% (active)
14,"CC(C)OC(=O)[C@H](C)N[P@](=O)(OC[C@H]1O[C@@H](n2ccc(=O)[nH]c2=O)[C@](C)(F)[C@@H]1O)Oc1ccccc1 [Sofosbuvir (PSI-7977, GS-7977)]",105% (inactive)
15,CC(C)OC(=O)OCOP(=O)(CO[C@H](C)Cn1cnc2c(N)ncnc21)OCOC(=O)OC(C)C [Tenofovir Disoproxil Fumarate],86.9% (inactive)
16,CCN(C(=O)c1c(O)c2c(Cl)cccc2n(C)c1=O)c1ccccc1 [Laquinimod],117% (inactive)
17,CC(=O)Nc1cccc(-n2c(=O)n(C3CC3)c(=O)c3c(Nc4ccc(I)cc4F)n(C)c(=O)c(C)c32)c1,43.8% (inactive)
18,Cc1ccccc1C(=O)Nc1ccc(C(=O)N2CCCC(O)c3cc(Cl)ccc32)c(C)c1 (stereo not given) [Tolvaptan],68% (inactive)
19,Cc1[nH]c2ccccc2c1CCNCc1ccc(/C=C/C(=O)NO)cc1 [Panobinostat (LBH589)],34.1% (inactive)
20,CC(C)C[C@H](NC(=O)[C@@H](NC(=O)c1cccc(-c2ccccc2)n1)[C@@H](C)O)B(O)O,106% (inactive)
21,CN(C(=O)c1ccc(F)cc1C(F)(F)F)C1CCN(c2nnc(-c3ccnn3C)c3ccccc23)CC1,113% (inactive)
22,Cc1cn([C@H]2O[C@@H](CO)[C@H](O)[C@H]2F)c(=O)[nH]c1=O [Clevudine],114% (inactive)
23,O=c1[nH]c(=O)n([C@H]2C[C@H](O)[C@@H](CO)O2)cc1/C=C/Br [Brivudine],2.36% (active)
24,O=c1[nH]c(=O)n([C@H]2C[C@H](O)[C@@H](CO)O2)cc1C(F)(F)F [Trifluridine],20.6% (inactive)
25,Cc1cn([C@@H]2C[C@@H](O)[C@H](CO)O2)c(=O)[nH]c1=O [Telbivudine],139% (inactive)
26,Cc1cn([C@H]2C[C@H](N=[N+]=[N-])[C@@H](CO)O2)c(=O)[nH]c1=O [Zidovudine],89.6% (inactive)
27,O=c1[nH]c(=O)n([C@H]2C[C@H](O)[C@@H](CO)O2)cc1I [Idoxuridine],2.44% (active)
